Test results published in PubChem BioAssay AID1159580 (chemical genetic matrix, 2015).
Screen size: about 5,500 compounds; about 2,000 (36%) were called active. Another 18% or so got no clear call; they are omitted. Rule as the data show it: active = normalized growth mostly below about 0.91 (no sharp cut-off); inconclusive = no clear call, values can overlap the other calls; inactive = mostly above about 0.92. The list shows a part of the results.

Test: chemical genetic growth profiling, strain panel (AID 1159580);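 also: tested at 20 µM; growth read once vehicle control cultures reached saturation at 30 °C; 1 = growth at the plate median or of vehicle wells; lower values mean less growth of the strain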
Conditions: S. cerevisiae deletion strains, growth OD

Measured: normalized growth

COc1ccc(-c2coc3c(OC)c(OC)cc(OC)c3c2=O)cc1
inactive: locus YAL013W, strain DEP1, active compounds read low 0.977 | locus YBR021W, strain FUR4, active compounds read low 0.875 | locus YBR229C, strain ROT2, active compounds read low 0.998 | locus YCL029C, strain bik1, active compounds read low 1 | locus YDL035C, strain GPR1, active compounds read low 0.985 | locus YDL074C, strain BRE1, active compounds read low 0.961 | locus YDL101C, strain DUN1, active compounds read low 0.993 | locus YDL185W, strain tfp1, active compounds read low 0.992 | locus YDL192W, strain arf1, active compounds read low 0.991 | locus YDR101C, strain arx1, active compounds read low 0.983 | locus YDR150W, strain NUM1, active compounds read low 0.991 | locus YDR162C, strain NBP2, active compounds read low 0.893 | locus YDR318W, strain mcm21, active compounds read low 0.978 | locus YDR388W, active compounds read low 1.01 | locus YDR502C, strain sam2, active compounds read low 0.982 | locus YEL061C, strain CIN8, active compounds read low 1 | locus YER110C, active compounds read low 0.995 | locus YER155C, strain BEM2, active compounds read low 0.998 | locus YER167W, strain BCK2, active compounds read low 0.977 | locus YGL078C, strain dbp3, active compounds read low 1 | locus YGL086W, strain mad1, active compounds read low 0.974 | locus YGL248W, strain PDE1, active compounds read low 0.979 | locus YGR078C, strain PAC10, active compounds read low 0.94 | locus YGR135W, strain pre9, active compounds read low 0.969 | locus YGR252W, strain gcn5, active compounds read low 0.848 | locus YHR030C, strain SLT2, active compounds read low 0.997 | locus YHR079C, strain IRE1 (second series), active compounds read low 0.993 | locus YHR094C, strain hxt1, active compounds read low 0.996 | locus YHR129C, strain ARP1, active compounds read low 0.995 | locus YHR200W, strain rpn10, active compounds read low 0.985 | locus YIL066C, strain RNR3, active compounds read low 0.951 | locus YIL073C, strain SPO22, active compounds read low 0.973 | locus YIL125W, strain kgd1, active compounds read low 0.992 | locus YIR030C, strain dcg1, active compounds read low 1.01 | locus YJL095W, strain BCK1, active compounds read low 0.899 | locus YJL134W, strain LCB3, active compounds read low 1 | locus YJL168C, strain set2, active compounds read low 0.995 | locus YJL187C, strain SWE1 (second series), active compounds read low 0.971 | locus YJR043C, strain POL32, active compounds read low 0.964 | locus YJR075W, strain HOC1, active compounds read low 0.974 | locus YKL009W, strain mrt4, active compounds read low 0.981 | locus YKL068W, active compounds read low 1.02 | locus YKL085W, strain MDH1 (second series), active compounds read low 0.993 | locus YKL085W, strain MDH1, active compounds read low 0.993 | locus YKL190W, strain CNB1, active compounds read low 0.986 | locus YKR001C, strain vps1, active compounds read low 0.903 | locus YLR039C, strain RIC1, active compounds read low 0.928 | locus YLR058C, strain SHM2, active compounds read low 0.983 | locus YLR102C, strain apc9, active compounds read low 0.993 | locus YLR262C, strain YPT6, active compounds read low 0.904 | locus YLR268W, strain sec22, active compounds read low 0.952 | locus YLR330W, strain CHS5, active compounds read low 1 | locus YLR342W, strain FKS1 (second series), active compounds read low 0.924 | locus YLR371W, strain rom2, active compounds read low 0.993 | locus YLR418C, strain cdc73, active compounds read low 0.884 | locus YML016C, strain PPZ1, active compounds read low 1 | locus YML032C, strain rad52, active compounds read low 0.999 | locus YML124C, strain tub3, active compounds read low 0.994 | locus YMR078C, strain ctf18, active compounds read low 1.01 | locus YMR223W, strain ubp8, active compounds read low 0.994 | locus YMR307W, strain GAS1, active compounds read low 0.83 | locus YNL067W, strain RPL9B, active compounds read low 0.964 | locus YNL128W, strain TEP1, active compounds read low 0.998 | locus YNL153C, strain GIM3, active compounds read low 0.978 | locus YNL233W, strain BNI4, active compounds read low 0.914 | locus YNL250W, strain rad50, active compounds read low 1.02 | locus YNL271C, strain bni1, active compounds read low 1 | locus YNL298W, strain CLA4, active compounds read low 1.01 | locus YNL307C, strain MCK1, active compounds read low 0.968 | locus YNL322C, strain KRE1, active compounds read low 0.985 | locus YNR052C, strain pop2, active compounds read low 1.02 | locus YOL012C, strain htz1 1.15 | locus YOL147C, strain pex11, active compounds read low 0.982 | locus YOR061W, strain CKA2, active compounds read low 0.998 | locus YOR069W, strain VPS5, active compounds read low 1.01 | locus YOR136W, strain idh2, active compounds read low 0.987 | locus YOR144C, strain elg1, active compounds read low 0.991 | locus YOR184W, strain ser1, active compounds read low 0.938 | locus YOR316C, strain cot1, active compounds read low 0.999 | locus YPL055C, strain LGE1, active compounds read low 0.904 | locus YPL241C, strain CIN2, active compounds read low 0.995 | locus YPR119W, strain clb2, active compounds read low 0.987 | locus YPR141C, strain kar3, active compounds read low 1 | locus YPR163C, strain tif3, active compounds read low 0.985 | locus YPR167C, strain met16, active compounds read low 0.985 | strain wtn01, active compounds read low 0.972
